Source: PubChem BioAssay AID430 (Sanford-Burnham Center for Chemical Genomics, 2006)
Among all 63,000 compounds or so, about 1,100 (1.7%) were called active. The entries come from a sample that favours actives as a whole. Results with a measured potency or affinity are listed apart. Unmarked numbers belong to inactive results. Cut-off read from the data, not from the text of the source: active = cytotoxicity above about 50%; inactive = the rest.

Assay: HPDE-C7 pancreatic duct cell viability loss – fluorescence, HTS (AID 430);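 note: cells exposed to compound for 48 hours before viability readout; 0% = vehicle and 100% = reference cytotoxic drug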
Conditions: HPDE-C7 pancreatic duct cells viability, at 10 µM, hits give high values

SMILES	cytotoxicity
Cc1cccc(NC(=O)Nc2ccc(C#N)cc2)n1	-0.1%
O=C(O)CC(c1ccc(Cl)cc1)N1C(=O)CCC1=O (configuration not stated)	-2.8%
CCOC(=O)c1sc2nc(NC(=O)C3CCCCC3)sc2c1C	66.7% (active)
O=C1CC(N2CCN(c3ccccc3)CC2)C(=O)N1c1ccc2c(c1)OCCO2 (configuration not stated)	-4.9%
COc1cccc(-c2nnc(NC(=O)c3cccc(F)c3)o2)c1	61.8% (active)
COc1ccc2c(c1)C(=O)CC(c1ccccc1F)O2 (configuration not stated)	-4.1%
COc1ccc(-c2cc3ccccc3n2CC(O)CN2CCOCC2)cc1 (configuration not stated)	-1.1%
CN(C)CCN1C(=O)C(O)=C(C(=O)c2ccco2)C1c1ccccc1F (configuration not stated)	-4.8%
CCOC(=O)c1[nH]c(C)c(C(=O)Nc2ccc(C)c(Cl)c2)c1C	-20.5%
Cn1c(=O)[nH]c(=O)c2c1nc(N1CCOCC1)n2CC(O)COc1ccccc1 (configuration not stated)	-10.9%
O=C(Nc1ccc2c(c1)OCO2)c1cc2n(n1)C(C(F)(F)F)CC(c1ccccc1)N2 (configuration not stated)	64.2% (active)
COC(=O)c1ccc(NC(=O)c2ccccc2NS(C)(=O)=O)cc1	10.7%
Cc1ccc(NC(=O)c2ccco2)cc1NC(=O)CSc1nnc(-c2cccs2)n1C	-3.6%
FC(F)(F)c1cc(-c2ccco2)nc(NCc2ccco2)n1	0.5%
CCN1CCN(c2ncc3c(n2)CC(c2ccc(OC)c(OC)c2)CC3=O)CC1 (configuration not stated)	7.7%
CCCCCCn1c(SCC(=O)OC)nc2c1c(=O)[nH]c(=O)n2C	3.9%
CSc1nc(-c2ccco2)nn1C(=O)c1ccco1	-12.1%
O=S(=O)(c1ccc(S(=O)(=O)N2CCCC2)cc1)N1CCCCCC1	-7.3%
COc1ccccc1-c1nnc2sc(-c3cc4ccccc4o3)nn12	56.2% (active)
COc1cccc(S(=O)(=O)Nc2cccnc2)c1	-10.8%
Cc1cc(-c2ccccc2)c2c3c(cn2n1)c(=O)n(C)c(=O)n3C	2.6%
COc1ccc(C2c3c(-c4ccccc4O)n[nH]c3C(=O)N2CCc2ccc(OC)c(OC)c2)cc1 (configuration not stated)	36.9%
COCCCNC(=O)CN(Cc1ccc(Cl)cc1)S(C)(=O)=O	-2.6%
CCOC(=O)c1ccccc1NC(=O)c1cccs1	-6%
C1CCc2c(nc3nnnn3c2N2CCOCC2)C1	-9.2%
COc1ccc(OC)c(C(O)c2coc3ccc(O)c(CN4CCOCC4)c23)c1 (configuration not stated)	1.7%
O=C(Nc1ccc(N2CCOCC2)cc1)Nc1ccc2nc(-c3ccco3)c(-c3ccco3)nc2c1	76.2% (active)
